Laboratory results as given in a collection of fitness landscapes (doi:10.1126/science.1257360).
In all, about 140,000 sequences were measured (“enrichment ratio after two sorts for PhoP signalling”: median about 0, highest 2% from about 11 on). The entries come from a sample that favours the highest values as a whole.

B1: PhoQ; a variant is named by its letters at X, in order, P23837 (parent)
chain: MKKLLRLFFPLSLRVRFLLATAAVVLVLSLAYGMVALIGYSVSFDKTTFRLLRGESNLFYTLAKWENNKLHVELPENIDKQSPTMTLIYDENGQLLWAQRDVPWLMKMIQPDWLKSNGFHEIEADVNDTSLLLSGDHSIQQQLQEVREDDDDAEMTHSVAVNVYPATSRMPKLTIVVVDTIPVELKSSYMVWSWFIYVLSANLLLVIPLLWVAAWWSLRPIEALAKEVRELEEHNRELLNPATTRELTSLVRNLNRLLKSERERYDKYRTTLTDLTHSLKTPLXXLQXXLRSLRSEKMSVSDAEPVMLEQISRISQQIGYYLHRASMRGGTLLSRELHPVAPLLDNLTSALNKVYQRKGVNISLDISPEISFVGEQNDFVEVMGNVLDNACKYCLEFVEISARQTDEHLYIVVEDDGPGIPLSKREVIFDRGQRVDTLRPGQGVGLAVAREITEQYEGKIVAGESMLGGARMEVIFGRQHSAPKDE

Variants of: B1
Experiment: enrichment ratio after two sorts for PhoP signalling (ratio (wild type AVST 3.29)); higher = more functional
Conditions: with PhoP (E. coli)
IAPL was tested, and the enrichment ratio was 0.723. In the case of FWFH, the enrichment ratio is reported as ≤ 0.25. NRLH was tested, and the enrichment ratio was ≤ 0.25. For YSSN, the enrichment ratio was ≤ 0.25. Variant TQIM has an enrichment ratio of 17.9. For IQGH, the enrichment ratio was ≤ 0.25. Variant TQIV has an enrichment ratio of 1.59. For TQGH, the enrichment ratio was 18.9. TQGP was tested, and the enrichment ratio was ≤ 0.25. For SNIM, the enrichment ratio was ≤ 0.25. With SLIM the enrichment ratio was ≤ 0.25. Work on SQIM yielded an enrichment ratio of 20.8. With SAGM the enrichment ratio was 12.9. For SAGD, the enrichment ratio was ≤ 0.25. SAPM gave an enrichment ratio of 2.5. For TQPM, the enrichment ratio was ≤ 0.25. YRHV was tested, and the enrichment ratio was ≤ 0.25. With SCLV the enrichment ratio was 9.82. With QTDD the enrichment ratio was ≤ 0.25. AISA gave an enrichment ratio of 10.4. In the case of AFMR, the enrichment ratio is reported as ≤ 0.25. In the case of MLCP, the enrichment ratio is reported as ≤ 0.25. With HKNV the enrichment ratio was ≤ 0.25. In the case of RAQI, the enrichment ratio is reported as ≤ 0.25. In the case of MIHT, the enrichment ratio is reported as ≤ 0.25. DVMK was tested, and the enrichment ratio was ≤ 0.25. For WFDE, the enrichment ratio was ≤ 0.25. HTHH was tested, and the enrichment ratio was ≤ 0.25. In the case of ADIM, the enrichment ratio is reported as ≤ 0.25. In the case of YDIM, the enrichment ratio is reported as ≤ 0.25. With TQGG the enrichment ratio was 1.42. With TQGA the enrichment ratio was 2.57. ATIM showed an enrichment ratio of 19.5. Work on TQGQ yielded an enrichment ratio of 28. In the case of TDIS, the enrichment ratio is reported as 1.04. HSAY was tested, and the enrichment ratio was ≤ 0.25. For EAHH, the enrichment ratio was ≤ 0.25. With YEYT the enrichment ratio was ≤ 0.25. In the case of DFEY, the enrichment ratio is reported as ≤ 0.25. SNCC showed an enrichment ratio of 14.7. For SSTC, the enrichment ratio was 10.3. For TSCC, the enrichment ratio was 17.3. With NSCC the enrichment ratio was ≤ 0.25. In the case of WICC, the enrichment ratio is reported as ≤ 0.25. For IQCC, the enrichment ratio was ≤ 0.25. For KSCC, the enrichment ratio was ≤ 0.25. SSCC showed an enrichment ratio of 17.1. For SQCC, the enrichment ratio was 8.97. For KYCC, the enrichment ratio was ≤ 0.25. Variant SICC has an enrichment ratio of 17.3. Variant SRCC has an enrichment ratio of 0.803. For IFYT, the enrichment ratio was ≤ 0.25. With FSGP the enrichment ratio was ≤ 0.25. In the case of NGLQ, the enrichment ratio is reported as ≤ 0.25. For YYFP, the enrichment ratio was ≤ 0.25. With YTCC the enrichment ratio was ≤ 0.25. STCC was tested, and the enrichment ratio was 13.7. In the case of GTCC, the enrichment ratio is reported as ≤ 0.25. TTCC was tested, and the enrichment ratio was 11.5. In the case of FQCC, the enrichment ratio is reported as ≤ 0.25. For CTCC, the enrichment ratio was ≤ 0.25. Variant TQCC has an enrichment ratio of 65. In the case of DWCC, the enrichment ratio is reported as ≤ 0.25. With ITCC the enrichment ratio was ≤ 0.25. With EYTF the enrichment ratio was ≤ 0.25. With NSIQ the enrichment ratio was ≤ 0.25. In the case of HLYG, the enrichment ratio is reported as ≤ 0.25. PLPH was tested, and the enrichment ratio was ≤ 0.25. For MDHD, the enrichment ratio was ≤ 0.25. In the case of IKKC, the enrichment ratio is reported as ≤ 0.25. ANVL was tested, and the enrichment ratio was 13.9. With ANYM the enrichment ratio was 0.253. With HWVL the enrichment ratio was ≤ 0.25. With ARSL the enrichment ratio was 0.309. ANNL was tested, and the enrichment ratio was 15.7. Variant ANIL has an enrichment ratio of 22.8. ANSL was tested, and the enrichment ratio was 16.8. AIIL was tested, and the enrichment ratio was 1.11. Variant ADVL has an enrichment ratio of 3.21. For ANYN, the enrichment ratio was ≤ 0.25. For AHIL, the enrichment ratio was ≤ 0.25. In the case of ADSL, the enrichment ratio is reported as ≤ 0.25. For GFRD, the enrichment ratio was ≤ 0.25. EGVS was tested, and the enrichment ratio was ≤ 0.25. For WVKG, the enrichment ratio was ≤ 0.25. For NCEQ, the enrichment ratio was ≤ 0.25. GGVL gave an enrichment ratio of 7.68. For NKTR, the enrichment ratio was ≤ 0.25. In the case of AKIL, the enrichment ratio is reported as 18.4. NICL gave an enrichment ratio of 3.87. For AKCL, the enrichment ratio was 3.3. With AICL the enrichment ratio was 17.5. Variant AWCL has an enrichment ratio of 0.642. In the case of AQEL, the enrichment ratio is reported as ≤ 0.25. In the case of TKIL, the enrichment ratio is reported as 8.86. Variant AQCL has an enrichment ratio of 16. Work on ADIL yielded an enrichment ratio of 8.79. Work on ANCL yielded an enrichment ratio of 21.8. AQRL was tested, and the enrichment ratio was ≤ 0.25. In the case of WICL, the enrichment ratio is reported as ≤ 0.25. With EAPP the enrichment ratio was ≤ 0.25. For VFQT, the enrichment ratio was ≤ 0.25. VNLF was tested, and the enrichment ratio was ≤ 0.25. In the case of YIYL, the enrichment ratio is reported as ≤ 0.25. IDEK was tested, and the enrichment ratio was ≤ 0.25. TVNP was tested, and the enrichment ratio was ≤ 0.25. In the case of YDMC, the enrichment ratio is reported as ≤ 0.25. WVMR was tested, and the enrichment ratio was ≤ 0.25. For KNDA, the enrichment ratio was ≤ 0.25. With NLGK the enrichment ratio was ≤ 0.25. IKGA was tested, and the enrichment ratio was ≤ 0.25. WTQR was tested, and the enrichment ratio was ≤ 0.25. In the case of AISG, the enrichment ratio is reported as 19. Work on ACSG yielded an enrichment ratio of 12.3. KKSG was tested, and the enrichment ratio was ≤ 0.25. For WISN, the enrichment ratio was ≤ 0.25. AHSG showed an enrichment ratio of 6.86. For ADSG, the enrichment ratio was 1.26. For TIKN, the enrichment ratio was ≤ 0.25. With ARSG the enrichment ratio was ≤ 0.25. For ACSR, the enrichment ratio was 7.12. Variant AVSG has an enrichment ratio of 16.7. ACSN was tested, and the enrichment ratio was 4.45. In the case of TISN, the enrichment ratio is reported as 13.4. In the case of FHWW, the enrichment ratio is reported as ≤ 0.25. In the case of EFGD, the enrichment ratio is reported as ≤ 0.25. With HEGI the enrichment ratio was ≤ 0.25. With PMHY the enrichment ratio was ≤ 0.25. In the case of DEAG, the enrichment ratio is reported as ≤ 0.25. PCRA was tested, and the enrichment ratio was ≤ 0.25. In the case of MPIN, the enrichment ratio is reported as ≤ 0.25. QRYD was tested, and the enrichment ratio was ≤ 0.25. DRYI was tested, and the enrichment ratio was ≤ 0.25. For RDAL, the enrichment ratio was ≤ 0.25. For KVFV, the enrichment ratio was ≤ 0.25. Variant TISG has an enrichment ratio of 19.4. For WISG, the enrichment ratio was ≤ 0.25. With PISG the enrichment ratio was ≤ 0.25. For VGFY, the enrichment ratio was ≤ 0.25. With MQYW the enrichment ratio was ≤ 0.25. With SILQ the enrichment ratio was 6.96. With SALQ the enrichment ratio was 17.5. With TPLQ the enrichment ratio was ≤ 0.25. With DPLQ the enrichment ratio was ≤ 0.25. YALQ showed an enrichment ratio of 4.04. In the case of LNLQ, the enrichment ratio is reported as ≤ 0.25. In the case of KQLQ, the enrichment ratio is reported as ≤ 0.25. For TMLQ, the enrichment ratio was 12.2. In the case of MMLQ, the enrichment ratio is reported as ≤ 0.25. With SNLQ the enrichment ratio was 15.3. With NMLQ the enrichment ratio was ≤ 0.25. Variant SQLQ has an enrichment ratio of 13.6. In the case of YDYH, the enrichment ratio is reported as ≤ 0.25. For SRDH, the enrichment ratio was ≤ 0.25. TGMF showed an enrichment ratio of 9.36. With FPKH the enrichment ratio was ≤ 0.25. In the case of PMKR, the enrichment ratio is reported as ≤ 0.25. With KGCL the enrichment ratio was ≤ 0.25. With DMWF the enrichment ratio was ≤ 0.25. In the case of SAVH, the enrichment ratio is reported as 7.41. With DYTW the enrichment ratio was ≤ 0.25. Variant SRLQ has an enrichment ratio of 0.442. SSLQ showed an enrichment ratio of 14.5. With SYLQ the enrichment ratio was 2.49. KYLQ was tested, and the enrichment ratio was ≤ 0.25. With SELQ the enrichment ratio was 27.9. With SPLQ the enrichment ratio was ≤ 0.25. In the case of SQLA, the enrichment ratio is reported as 11.7. For SLLQ, the enrichment ratio was 7.5. SFLQ showed an enrichment ratio of 2.41. In the case of STLQ, the enrichment ratio is reported as 18.3. SQLT was tested, and the enrichment ratio was 11. SQLS was tested, and the enrichment ratio was 7.34. SFQN was tested, and the enrichment ratio was ≤ 0.25. For PRSD, the enrichment ratio was ≤ 0.25. With KDLQ the enrichment ratio was ≤ 0.25. With SGLQ the enrichment ratio was 16.6. In the case of LTLQ, the enrichment ratio is reported as 2.15. TDLQ gave an enrichment ratio of 18.8. In the case of SGLR, the enrichment ratio is reported as ≤ 0.25. In the case of RGLQ, the enrichment ratio is reported as ≤ 0.25. For HQEY, the enrichment ratio was ≤ 0.25. FHKA was tested, and the enrichment ratio was ≤ 0.25. With RKDF the enrichment ratio was ≤ 0.25. TFCG gave an enrichment ratio of 5.19. Work on GSLT yielded an enrichment ratio of 9.31. In the case of GSDN, the enrichment ratio is reported as ≤ 0.25. With GSLS the enrichment ratio was 11.8. For GSLI, the enrichment ratio was 15.5. For GSLA, the enrichment ratio was 6.7. With GSDK the enrichment ratio was ≤ 0.25. For AIWD, the enrichment ratio was ≤ 0.25. For LESL, the enrichment ratio was ≤ 0.25. MFLM was tested, and the enrichment ratio was ≤ 0.25. In the case of NELM, the enrichment ratio is reported as ≤ 0.25. For QELM, the enrichment ratio was ≤ 0.25. MKLM showed an enrichment ratio of 7.36. Work on TELM yielded an enrichment ratio of 13.8. Variant MELM has an enrichment ratio of 17.7.
